# Source: PubChem BioAssay
# Shown are actives, neighbours in structure and some others; about 2.1% of the full set was active somewhere.
# Env fusion inh – blocks HIV Env-driven cell-cell fusion; inhibition, % at 12.3 µM; HeLa-JRFL Env/CEM21 cell fusion, luciferase; 1.1% of 360,000 active; AID 651610;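 active means mean replicate inhibition score of at least 50 and every replicate individually at or above 50; inconclusive means only one of the two criteria met; inactive means mean below 50 and not all replicates reaching 50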;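 further: 0% = plate neutral controls and 100% = maraviroc near 300 nM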
# AF4-AF9 inh – blocks AF4 peptide binding to human AF9. 0.47% of 350,000 active. AID 651704. AlphaScreen, biotin-AF4 peptide binding to FLAG-AF9. P42568. inhibition, % at 10 µM;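 active means every replicate reaching a set inhibition limit, whatever the replicate mean, cut at about 25% in these data; inconclusive means mean inhibition reaches that limit but some replicates miss it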;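 further: 0% = plate neutral control median and 100% = total signal loss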
# INS-1E GSIS act – primary screen for activators of insulin secretion dependent on glucose, INS-1E cells, GLuc reporter luminescence; 0.61% of 370,000 active; INS-1E GLuc reporter insulin secretion, 2-3 h; activation, % at 16.6 µM;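 active means lowest replicate activation of at least 40%, so every replicate reaches that level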;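 further: 0% = median of neutral control wells and 100% = median of IBMX positive control wells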
# PGC1a acetyl inh – modulators of PGC1a acetylation; U2OS PGC1a acetylation, AlphaScreen anti-acetyl-lysine; with virally co-expressed GCN5 acetyltransferase; inhibition, % at 15.6 µM; 0.17% of 350,000 active;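 active means every replicate shows inhibition of at least 40%; inconclusive means mean inhibition at least 40% but some replicate below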;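 further: 0% = neutral control wells and 100% = positive control wells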
# NSD2 HMT inh – inhibitors of human histone methyltransferase NSD2; O96028; NSD2 peptide methylation, AlphaScreen, 120 min; inhibition, % at 12.5 µM; 0.54% of 310,000 active; in the data active means inhibition above about 50%
# Numbers without * were called inactive; ? = inconclusive; . = no result given; + = active, no number; [ ] = another dose, or the depositor's remark.
SMILES,Env fusion inh,AF4-AF9 inh,INS-1E GSIS act,PGC1a acetyl inh,NSD2 HMT inh
COc1ccc(NC(=O)c2csc(C)c2)cc1OC,22,2,57*,7,-1
CC(C)COc1ccc(N)cc1OCC(C)C,5,11,3,15,4
C[C@@H]1CN([C@H](C)CO)S(=O)(=O)c2ccc(C#CC3(O)CCCC3)cc2O[C@H]1CN(C)C(=O)Cc1ccncc1,3[16.7 µM],1,1,1,.
Cc1ccc(-c2csc(N(CCCN(C)C)C(=O)c3ccco3)n2)cc1,0,22,-3,-5,25
Nc1ccn([C@H]2C[C@H](O)[C@@H](CO)O2)c(=O)n1,-5,-4,0,8,.
CC1CCC(NC(=O)CCn2ccc3cc(S(=O)(=O)N4CCCC4)ccc32)CC1 (stereo not given),73*,1,1,-14,-3
CC(=O)c1nn(-c2ccc(Br)cc2)cc1C(=O)c1ccccc1,-116,.,54*,.,-2
CC(=O)/C(N=Nc1ccc2c(c1)OCCO2)=C(\C)O,-56,13,-3,.,12
CCOC(=O)N1CCC(n2c(SCC(=O)OCc3ccccc3)nc3ccsc3c2=O)CC1,97*,.,-33,-20,-7
OCCN1CCN(CC(O)COc2ccc(C34CC5CC(CC(C5)C3)C4)cc2)CC1 (stereo not given),12,21,90*,-20,13
CCc1c(C)nc(SC/C=C/c2ccccc2)[nH]c1=O,.,.,.,-5,-1
CCOc1cc(/C=N/NC(=O)CCn2nc(C)cc2C)ccc1O,-2,2,53*,9,-1
CCc1cccc(C)c1NC(=S)NCCc1c(C)[nH]c2ccc(C)cc12,-26,44*,-13,-22,.
N=C1C(c2ccccc2)=C(O)CN1NC(=O)c1ccccc1,7,-2,3,.,5
Cc1cccc(NC(=O)CSc2nc(C)nc3c2c(=O)n(C)c(=O)n3C)c1,14,-4,.,3,.
C/C(=N\NC(=O)CO/N=C(\C)c1cccs1)c1ccc(N)cc1,7,2,46*,11,0
CCOc1ccc(Nc2oc(-c3ccc(Cl)cc3)nc2C#N)cc1,-84,.,73*,-62,-1
COc1ccc(NC(=O)Nc2ccc3c(c2)C(=O)N([C@@H](C)CO)C[C@H](C)[C@H](CN(C)Cc2ccc4c(c2)OCO4)OCCCC[C@H](C)O3)cc1,83*[16.7 µM],18,-22,9,.
O=c1c2c([N+](=O)[O-])cc([N+](=O)[O-])cc2sn1Cc1ccccc1,-20,-2,128*,.,.
C[C@H](NC(=O)C[C@@H]1C=C[C@@H](NC(=O)C2CC2)[C@@H](CO)O1)c1ccccc1,19[16.7 µM],1,-6,3,.
Cc1cnc(C)c(Nc2nc(C(N)Cc3ccc(C(F)(F)F)cc3)cs2)n1 (stereo not given),106*,12,-36,-4,1
Cc1ccc2nc(SCC(=O)Nc3cc(C(C)(C)C)nn3-c3ccccc3)[nH]c2c1,-18,2,-5,-3,-2
C[C@H]1CN([C@@H](C)CO)C(=O)c2cc(C#CCc3ccccc3)cnc2O[C@@H]1CN(C)C(=O)Cc1cccnc1,13[16.7 µM],-20,-43,4,.
CC(=O)N(C)C[C@@H]1Oc2cc(C#CCN(C)C)ccc2S(=O)(=O)N([C@@H](C)CO)C[C@@H]1C,-11[16.7 µM],-2,11,11,.
Cc1cc([N+](=O)[O-])cc2ncccc12,.,.,86*,12,-3
SMILES,Env fusion inh,AF4-AF9 inh,INS-1E GSIS act,PGC1a acetyl inh,NSD2 HMT inh
CCCC#Cc1ccc([C@@H]2[C@H]3CN(C(=O)NCCC)CC(=O)N3[C@H]2CO)cc1,.,-1,-6,-2,.
Cc1c(Cc2ccccc2)sc(NC(=O)Cc2ccccc2)c1C(N)=O,.,.,10,7,0
CN(C)c1ccc(/C=C2\CCC/C(=C\c3ccccc3)C2=O)cc1,-17,3,.,.,1
O=C(C1CCCC1)N1CC[C@@H]2[C@@H](CO)Nc3ccc(-c4cccc(F)c4)cc3[C@@H]21,.,25*,-35,8,.
C[C@@H]1CN([C@@H](C)CO)C(=O)c2cc(NS(=O)(=O)c3ccccc3)ccc2O[C@H]1CN(C)Cc1ccc(Oc2ccccc2)cc1,94*[16.7 µM],2,-17,-4,.
O=C(Nc1ccccn1)c1ccc(C(=O)c2ccccc2)cc1,-59,3,3,8,-1
COc1ccccc1-n1cnc2sc(C)c(C)c2c1=O,1,0,59*,7,0
CCN=C1S/C(=C\c2ccc(-c3cccc(C(=O)O)c3)o2)C(=O)N1CC,.,.,.,.,10
CCN(CC)c1ccc(/C=N/N2CCOCC2)c(O)c1,-136,.,0,-1,6
COc1ccc2c3c([nH]c2c1)[C@H](CO)N(C(=O)CN(C)C)CC31CN(Cc2ccccc2Cl)C1,.,32*,52,-36,.
CN(Cc1ccccc1)C(=S)NC(=O)c1ccc(-c2ccccc2)cc1,33,.,40*,3,-2
[N-]=[N+]=Nc1ccccc1C[C@@]1(C(=O)NCc2ccccc2)N=C(c2ccc(OCCCO)cc2)O[C@@H]1c1ccccc1N=[N+]=[N-],59*[16.7 µM],0,.,-16,.
COc1ccc(C)cc1-n1cnc2sc(C)c(C)c2c1=O,38,0,16,6,8
C[C@H]1CN([C@@H](C)CO)C(=O)Cc2cc(NC(=O)Nc3ccccc3)ccc2O[C@H]1CN(C)S(=O)(=O)c1ccccc1,70*[16.7 µM],-7,.,4,.
O=C(Nc1nnc(CCS(=O)(=O)c2ccc3ccccc3c2)s1)c1cccs1,42,.,106*,-17,-3
CCOC(=O)N(C)C[C@@H]1OCc2cn(nn2)CCCC(=O)N([C@H](C)CO)C[C@H]1C,57*,1,13,-9,.
COc1ccccc1CNC(=O)C1CCCN1S(=O)(=O)c1cccc2cccnc12 (stereo not given),57*,-18,1,-9,.
CCCC1(c2ccccc2)NC(=O)N(CC(=O)N2CC(=O)Nc3ccccc32)C1=O (stereo not given),4,-3,-9,-13,0
Cc1onc(-c2c(F)cccc2Cl)c1C(=O)NCCN1CCNC1=O,8,-4,0,-6,-1
CCc1nnc(NC(=O)CSc2ncc(-c3ccccc3)[nH]2)s1,.,-36,0,1,-1
COc1ccc(NC(=O)Nc2ccc3c(c2)CC(=O)N([C@H](C)CO)C[C@@H](C)[C@H](CN(C)Cc2ccc(Oc4ccccc4)cc2)O3)cc1,60*[16.7 µM],-1,2,2,.
N#CN=CN1CC=C(c2ccc(Cl)cc2)CC1,63*,0,67*,.,-5
CC(=O)N1[C@@H]2c3ccc(C4=CCCC4)c(=O)n3C[C@@H]2[C@@H](CO)[C@@H]1C(=O)NC1CCC1,.,-12,20,.,.
C[C@H]1CN([C@@H](C)CO)C(=O)c2cc(C#CCc3ccccc3)cnc2O[C@@H]1CN(C)C(=O)C1CC1,-2[16.7 µM],-6,72*,-2,.
O=C(Nc1ccncc1)c1c(Cl)cccc1Cl,41,-2,-2,11,-2
